# HP1b binding inh – HP1-beta chromodomain-methylated histone interaction inhibition. P83916. AlphaScreen HP1-beta / biotin-H3K9me3 peptide binding. Potency, µM (series often up to 114 µM), without a hit: top-dose activity change, negative = inhibition, usual class: inhibitors. 390,000 tested, 0.56% active. AID 540317; note: nearly all actives have a fitted effect of over 70% in size
#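 AlphaScreen: HP1-beta (50 nM) preformed 30 min with biotin-H3(1-18)K9me3 peptide (50 nM) in PBS pH 7.4, 0.01% Tween-20. Compound added for 30 min at RT, then streptavidin donor/nickel chelate acceptor beads (10 ug/mL) for 30 min.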
# JMJD2A Tudor inh – blocks the human JMJD2A Tudor domain. O75164. AlphaScreen JMJD2A-Tudor / H3K4me3 peptide binding. Potency, µM (highest dose often 114 µM), inactives show at the highest dose activity change, negative = inhibition, actives largely listed as inhibitors. 390,000 tested, 4.4% active. AID 504339; note: % is set by controls: 0 for no effect and ±100 for the full control effect; nearly all actives have a fitted effect of over 50% in size
# G9a inh – G9a (human) methyltransferase inhibition; Potency, µM (titrated, usually from 102 µM), without a hit: top-dose activity, negative = inhibition, most hits filed as inhibitors; Q96KQ7; 350,000 tested, 8.8% active; G9a H3K9 monomethylation, AlphaScreen, 2 h; AID 504332; note: % is set by controls: 0 for no effect and ±100 for the full control effect; nearly all actives have a fitted effect of over 75% in size
#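 Signal arises when biotinylated H3K9 peptide, once monomethylated, bridges streptavidin donor and antibody-captured acceptor beads. Enzyme at 20 nM was preincubated 15 min with test compounds; peptide 500 nM and SAM 20 uM then reacted for 2 h.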
# BAZ2B inh – blocks human BAZ2B; Q9UIF8; AlphaScreen BAZ2B-H3K14Ac peptide displacement; Potency, µM (doses to about 114 µM), for inactives: at the top dose activity change, negative = inhibition, most hits filed as inhibitors; 360,000 tested, 4.4% active; note: % is set by controls: 0 for no effect and ±100 for the full control effect; nearly all actives have a fitted effect of over 60% in size
# Target sequence (Q9UIF8 whole entry, looked up): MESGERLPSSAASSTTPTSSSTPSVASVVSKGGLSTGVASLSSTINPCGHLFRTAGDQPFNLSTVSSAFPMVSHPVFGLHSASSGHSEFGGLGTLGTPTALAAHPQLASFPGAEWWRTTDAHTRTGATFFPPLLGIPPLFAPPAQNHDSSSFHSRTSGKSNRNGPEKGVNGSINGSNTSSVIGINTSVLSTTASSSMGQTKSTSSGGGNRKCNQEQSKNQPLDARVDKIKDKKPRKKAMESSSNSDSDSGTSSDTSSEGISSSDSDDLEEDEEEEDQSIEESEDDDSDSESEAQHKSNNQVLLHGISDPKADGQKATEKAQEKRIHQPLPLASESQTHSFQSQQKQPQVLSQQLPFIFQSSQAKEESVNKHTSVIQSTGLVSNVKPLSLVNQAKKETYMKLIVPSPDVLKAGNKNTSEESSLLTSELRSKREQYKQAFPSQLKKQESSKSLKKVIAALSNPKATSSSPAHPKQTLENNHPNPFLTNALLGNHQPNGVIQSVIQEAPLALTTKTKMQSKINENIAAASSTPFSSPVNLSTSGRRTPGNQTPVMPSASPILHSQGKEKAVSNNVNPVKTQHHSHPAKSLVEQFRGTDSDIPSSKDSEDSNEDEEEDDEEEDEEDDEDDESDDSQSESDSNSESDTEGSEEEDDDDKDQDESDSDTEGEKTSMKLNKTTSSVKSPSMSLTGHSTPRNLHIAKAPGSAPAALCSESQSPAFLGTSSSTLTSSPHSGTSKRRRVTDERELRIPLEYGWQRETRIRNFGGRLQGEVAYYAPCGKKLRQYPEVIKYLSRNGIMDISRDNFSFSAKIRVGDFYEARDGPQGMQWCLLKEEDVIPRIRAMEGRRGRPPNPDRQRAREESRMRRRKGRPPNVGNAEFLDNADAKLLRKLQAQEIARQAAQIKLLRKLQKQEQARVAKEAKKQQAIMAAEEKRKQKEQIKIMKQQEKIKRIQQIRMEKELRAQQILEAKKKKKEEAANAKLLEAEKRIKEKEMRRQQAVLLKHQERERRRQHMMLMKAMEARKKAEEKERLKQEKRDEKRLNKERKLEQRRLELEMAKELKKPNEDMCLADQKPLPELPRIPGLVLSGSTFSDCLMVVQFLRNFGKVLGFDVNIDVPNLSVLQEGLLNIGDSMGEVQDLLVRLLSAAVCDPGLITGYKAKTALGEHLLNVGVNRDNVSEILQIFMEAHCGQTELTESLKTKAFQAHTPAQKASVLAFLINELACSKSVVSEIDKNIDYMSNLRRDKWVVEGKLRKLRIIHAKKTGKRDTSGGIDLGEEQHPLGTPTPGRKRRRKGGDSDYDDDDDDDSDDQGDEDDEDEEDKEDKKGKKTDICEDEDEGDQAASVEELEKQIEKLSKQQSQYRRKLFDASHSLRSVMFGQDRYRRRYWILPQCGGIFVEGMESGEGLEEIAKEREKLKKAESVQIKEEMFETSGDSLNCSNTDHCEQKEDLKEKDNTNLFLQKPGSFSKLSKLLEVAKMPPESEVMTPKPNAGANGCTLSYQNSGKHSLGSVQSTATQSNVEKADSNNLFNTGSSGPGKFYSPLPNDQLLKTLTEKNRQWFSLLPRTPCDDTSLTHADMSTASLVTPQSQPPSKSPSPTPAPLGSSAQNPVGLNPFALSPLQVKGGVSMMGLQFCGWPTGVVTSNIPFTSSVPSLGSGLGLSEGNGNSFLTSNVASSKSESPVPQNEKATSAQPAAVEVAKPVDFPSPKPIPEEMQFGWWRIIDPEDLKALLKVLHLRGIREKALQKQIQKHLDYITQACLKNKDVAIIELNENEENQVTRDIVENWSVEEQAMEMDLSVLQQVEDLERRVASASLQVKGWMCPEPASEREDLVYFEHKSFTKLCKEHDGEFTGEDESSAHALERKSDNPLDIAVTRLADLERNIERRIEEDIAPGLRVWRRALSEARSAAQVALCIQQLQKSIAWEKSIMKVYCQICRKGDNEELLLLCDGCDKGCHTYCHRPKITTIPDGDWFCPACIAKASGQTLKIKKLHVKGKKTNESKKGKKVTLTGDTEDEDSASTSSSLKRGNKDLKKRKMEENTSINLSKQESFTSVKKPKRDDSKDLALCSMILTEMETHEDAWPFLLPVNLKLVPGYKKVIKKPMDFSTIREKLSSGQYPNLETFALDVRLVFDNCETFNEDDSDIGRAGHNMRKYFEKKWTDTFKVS
#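 AlphaScreen displacement: compounds (up to 110uM) incubated 30 min at room temperature with a preformed 50 nM BAZ2B/50 nM biotinylated H3K14Ac peptide complex in PBS pH 7.4 with Tween-20. Donor and acceptor beads at 10 ug/mL final added, 20 min light-protected before reading.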
# Sfp inh – inhibitors of Bacillus subtilis Sfp phosphopantetheinyl transferase. Q9F4F7. 310,000 tested, 3.5% active. Potency, µM, without a hit: largest response in the series, negative = inhibition, actives largely listed as inhibitors. AID 1490. Biochemical Sfp PPTase activity, qHTS;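 note: the enzyme is Sfp with the accession as filed and its product quenches rhodamine fluorescence; 0% = enzyme reaction without inhibitor and -100% = no enzyme wells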
#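 Sfp 15 nM + cpd, 15 min RT; start w/ rhodamine-CoA 5 uM, BHQ-2-YbbR 12.5 uM (final); 50 mM Hepes pH 7.6, 10 mM MgCl2, 0.01% NP-40, 0.01% BSA; read 525/598 nm at 0 and 30 min.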
# The depositor's hits bear a star; ? = inconclusive; . = not tested or not shown; [ ] = remark or other dose. Sampled rows, rich in hits. Any-hit rate of the full collection: about 12%. Calls come from the whole dose curve; as a rule, active = well fitted curve in the direction sought with a large enough effect; inconclusive = small, poorly fitted or top-dose-only effect, or another doubt; inactive = no such curve, though single readings can be large; an effect the other way counts as inactive or inconclusive. Potency is the fitted concentration of half-maximal effect.
SMILES,HP1b binding inh,JMJD2A Tudor inh,G9a inh,BAZ2B inh,Sfp inh
COCCN1CCn2c(nc3cc([N+](=O)[O-])ccc32)C1,60%,-3%[11.4 µM],35µM*,-24%,16%
Cc1noc(NS(=O)(=O)c2ccc(N/C=C\C(=O)c3ccc(F)cc3)cc2)c1C,0%,-20%[57.1 µM],.,?,-15%
C/C=C/c1ccc(OCC(O)CNCCc2ccc(OC)cc2)c(OC)c1 (stereo unspecified),?,20µM*,7.9µM*,56µM*,79µM*
CCOCCCNC(=O)C(c1ccccc1)N(Cc1ccc2c(c1)OCO2)C(=O)c1ccc(NC(C)=O)cc1 (stereo unspecified),16%,-12%,12%[59 µM],-2%,.
COc1cccc(/C=C2\Oc3cc(OCC(=O)N4CCC[C@H]4C(=O)O)ccc3C2=O)c1,10%,-21%,-9%[12.7 µM],-24%,6%
Cc1cc(C)c2nc(N3CCCN(C(=O)c4ccco4)CC3)c(C#N)cc2c1,62%,0%,?,?,45µM*
Cc1cccc(C(=O)N2CCC(=O)N([C@H](COCc3cccc(Cl)c3)Cc3ccccc3)CC2)c1,.,.,4%[59 µM],.,9%
CC(C)C1C(=O)Nc2ccc(S(=O)(=O)NCCc3ccc(Cl)cc3)cc21 (stereo unspecified),7%,-18%,-7%[59 µM],7%[57.1 µM],.
C#CCOCCOCCOCCNc1nc(N2CCN(C(=O)Cn3cc(CCCCN)nn3)CC2)nc(N2CCN(C(=O)Cn3cc(CC(C)O)nn3)CC2)n1 (stereo unspecified),85%,-11%,50µM*,?,-9%
N/C(=N\OC(=O)c1ccc(Cl)cc1)c1ccccn1,16%,-19%,.,9%,0%
O=C(O)c1ccc(N2C(=O)/C(=C/C=C/c3ccccc3)SC2=S)cc1,-14%,?,45µM*,?,6%
COc1cc(/C=N/n2c(-c3ccccc3)n[nH]c2=S)cc(OC)c1OC,?,5µM*,.,-5%,-11%
O=S(=O)(c1ccc(Cl)cc1)c1nc(-c2ccccc2F)oc1NCCCN1CCOCC1,-16%,?,79µM*,?,-14%
CCOC(=O)Cn1c(CN2CCc3ccccc3C2)nc2c1c(=O)n(C)c(=O)n2C,59%,-27%,40µM*,4%,23%
COc1ccc(-c2nn(-c3ccccc3)cc2/C=N/NC(=O)c2ccc3c(c2)OCO3)cc1,.,.,47%[12.7 µM],0%,15%
N#Cc1ccc(C(=O)NCC2CCCCC2)cc1,21%,12%,50µM*,1%,13%
COc1ccc(C(=O)N(C)Cc2cnn(Cc3ccccc3)c2)cc1S(=O)(=O)N1CCOCC1,37%,-5%,6%[12.7 µM],14%,.
COC1=C(Nc2ccc(OC)cc2)C(=O)c2ccccc2C1=O,22µM*,20µM*,10µM*,8.9µM*,?
CC1=C(C#N)C(=O)N(C2CCS(=O)(=O)C2)C(=O)/C1=C\c1ccc(C)o1 (stereo unspecified),.,.,20µM*,45µM*,13µM*
COc1cccc(CNC(=O)[C@H](CCSC)NC(=O)N2CCn3c2nc2ccccc23)c1,24%,-22%,50µM*,?,3%
CCc1ccc(NC(=O)c2cc3c([nH]c2=O)CC(C)(C)CC3=O)cc1,20%,-14%,8%[59 µM],-10%,.
O=C(Nc1cccc(Cl)c1N1CCCC1)c1ccc([N+](=O)[O-])o1,-25%,?,10µM*,?,0%
CC(=O)CCc1oc2ccc([N+](=O)[O-])cc2c1-c1ccc(C)o1,32%,-11%,19%[0.501 µM],?,-20%
CCn1c(=N)n(CC(=O)c2ccc(Cl)c(Cl)c2)c2ccccc21,56%,2%,19%,-1%,?
Fc1ccc(NC(=S)Nc2cccc3ccccc23)cc1,1%,-24%,79µM*,?,-23%
SMILES,HP1b binding inh,JMJD2A Tudor inh,G9a inh,BAZ2B inh,Sfp inh
Cc1cc(Cl)ccc1NS(=O)(=O)c1cc2[nH]c(=O)c(=O)[nH]c2cc1C,14%,-13%,3%[59 µM],-13%,.
COc1ccc(S(=O)(=O)Nc2cccc(-c3ccc4nncn4n3)c2)c(OC)c1,?,3%,11µM*,2%,.
O=C(NNC(=O)C1CCCC1)c1ccccc1F,21%[57 µM],6%,11%,-11%,13%
Cc1cc(C)c(C)c(S(=O)(=O)N[C@@H](C)C(=O)OCc2cc(=O)n3cc(Br)ccc3n2)c1C,17%,-26%,?,50µM*,5%
COc1ccc(S(=O)(=O)c2nnn(-c3ccc(C)c(Cl)c3)c2C)cc1,24%,-14%,-36%[59 µM],-3%,.
COc1ccc(NC(=O)c2sc3nc[nH]c(=O)c3c2C)cc1Cl,9%[57 µM],-9%,15%[59 µM],3%,.
Cc1ccc(C)c(Cn2c(=O)n(Cc3ccccc3)c(=O)c3c(C)c(C)sc32)c1,34%,-7%,-2%[59 µM],1%,.
S=c1[nH]nc(CCc2nc3ccccc3[nH]2)n1-c1cccc(Cl)c1,20%,45µM*,-1%[0.501 µM],-8%,50µM*
NC(=O)COc1ccc2oc(-c3ccccc3)cc(=O)c2c1,7%,-3%,50µM*,.,19%
O=C(O)c1ccc(-c2ccc(/C=C3\NC(=O)N(Cc4ccc(Cl)cc4)C3=O)o2)cc1Cl,32µM*,32µM*,20µM*,22µM*,20µM*
O=CNC1(c2ccccc2)CCCCC1,17%,-11%,.,.,.
COc1ccc(/C=C/C(=O)c2cc(Cl)cc(Cl)c2O)c(OC)c1,28%,-6%,-3%,-36%,14%
Cc1cccc(NC(=S)NCc2ccco2)n1,27%,6%,2µM*,-2%,-28%
Cc1ccc(C)c(S(=O)(=O)N/N=C/c2ccc(C(=O)O)cc2)c1,26%,-12%,35µM*,0%,1%
Cc1cccc(NC(=O)CSc2nc3ccccc3c3nc(CCn4cncc4C)nn23)c1,28%,?,?,-34%,.
